# Measurements reported in PubChem BioAssay AID588453 (National Center for Advancing Translational Sciences (NCATS), 2011).
# The campaign covered roughly 390,000 compounds. About 4,000 (1%) were called active. Inconclusive results (about 4%) are left out. The full list was thinned out, with actives kept by preference. A number with no mark means an inactive call. The call rests on the fitted dose curve; in most records, active means well fitted inhibition curve with a large enough effect; inconclusive means small, poorly fitted or top-dose-only effect; inactive means no such curve, though single readings can be large or run the other way.
# Target: Thioredoxin reductase 1, cytoplasmic (Rattus norvegicus) (UniProt O89049)
# Assay: qHTS Assay for Inhibitors of Mammalian Selenoprotein Thioredoxin Reductase 1 (TrxR1): qHTS; further: nearly all actives have a fitted effect of over 65% in size
# Settings: recombinant rTrxR1, NADPH fluorescence consumption, selenite substrate; series mostly up to 114 µM; activity change, negative = inhibition: at the top concentration
# Description: The selenoprotein thioredoxin reductase (TrxR; EC 1.8.1.9) is a FAD containing homodimeric pyridine nucleotide-disulfide oxidoreductase with many cellular roles. Together with NADPH and its prime substrate thioredoxin (Trx), the enzyme forms the core of the Trx system. The mammalian Trx system exerts a wide spectrum of functions including redox regulation, antioxidant defense, regulation of transcription factors as well as support of cell growth and replication. Many of these functions involve the reduction of Trx, which may subsequently reduce a number of different substrates including ribonucleotide reductase, peroxiredoxins or NFkB. Mammalian TrxR itself also has a broad substrate specificity, reducing both protein and non-protein substrates, including low molecular weight compounds such as dehydroascorbate, lipoic acid, ubiquinone, and juglone. In addition, several drugs in clinical use for anticancer treatment are indeed known to target TrxR1.
# This BioAssay is a validation of an NADPH fluorescence-based, dual-purpose qHTS rTrxR1 assay designed to find potential inhibitors and substrates of rTrxR1. For this particular BioAssay, actives are potential inhibitors. See related BioAssay for substrate data deposition.
# NIH Molecular Libraries Probe Production Network [MLPCN]
# NIH Chemical Genomics Center [NCGC]
# Assay Provider: Elias Arner, Karolinska Institute
# Assay protocol: 2 uL of reagents (buffer in column 4 as negative control and 90 nM rTrxR1 in columns 1-3 and 5-48) were dispensed into Greiner black solid-bottom 1,536-well assay plates, followed by 1 uL of NADPH (400 uM final concentration) to each well. The plates were centrifuged at 1000 rpm for 15 seconds and subsequently incubated for 5 min at room temperature (~22 deg C) to allow for rTrxR1 reduction. Compounds (23 nL) were then transferred via Kalypsys pin tool equipped with 1536-pin array (10 nL slotted pins, V&P Scientific, San Diego, CA). In addition, a duplicate 2-fold serial dilution of the control compounds auranofin, a known gold-based TrxR1 inhibitor, and juglone (5-hydroxy-1,4-naphthoquinone), a natural TrxR1 substrate, were pin-transferred to columns 2 and 3, respectively. After incubation for 15 min at room temperature (~22 deg C), 1 uL of selenite (400 uM final concentration) were dispensed to each well. The plate was immediately transferred to a ViewLux high-throughput CCD imager (PerkinElmer), wherein kinetic measurements of NADPH fluorescence (Ex 340 nm, Em 450 nm) were acquired (8 minute kinetic read, see Table 1). Read 1 was utilized to assess the capacity of a compound to serve as an rTrxR1 substrate, i.e. a decrease in NADPH fluorescence compared to the no-compound background is an indication of a substrate behavior for that particular compound. For inhibitory activity of a compound, delta values, computed as the difference in fluorescence intensity between the first and last reads of an 8-minute time kinetic window, were used. All reagents were diluted in an assay buffer consisting of 50 mM Tris-HCl, pH 7.5, 2 mM EDTA, and 0.01% Tween-20.
# Throughout the screen, reagent bottle and all liquid lines were made light-tight to minimize reagent degradation. All screening operations were performed on a fully integrated robotic system (Kalypsys, San Diego, CA) containing one RX-130 and two RX-90 anthropomorphic robotic arms (Staubli, Duncan, SC). Library plates were screened starting from the lowest and proceeding to the highest concentration, and a 'double-pinning' step of the highest concentration was required to access higher concentrations of compounds. Vehicle-only plates, with DMSO being pin-transferred to the columns 5-48, were inserted uniformly at the beginning and the end of each library in order to monitor and record any shifts in the background, which can be affected by reagent dispensers or loss in enzyme activity over time. […]
# On the % scale 0 is the no-effect control and ±100 the full control effect; potency means the concentration at half of the fitted maximal effect.
# Sequence of Thioredoxin reductase 1, cytoplasmic (Rattus norvegicus) (O89049 whole entry, looked up): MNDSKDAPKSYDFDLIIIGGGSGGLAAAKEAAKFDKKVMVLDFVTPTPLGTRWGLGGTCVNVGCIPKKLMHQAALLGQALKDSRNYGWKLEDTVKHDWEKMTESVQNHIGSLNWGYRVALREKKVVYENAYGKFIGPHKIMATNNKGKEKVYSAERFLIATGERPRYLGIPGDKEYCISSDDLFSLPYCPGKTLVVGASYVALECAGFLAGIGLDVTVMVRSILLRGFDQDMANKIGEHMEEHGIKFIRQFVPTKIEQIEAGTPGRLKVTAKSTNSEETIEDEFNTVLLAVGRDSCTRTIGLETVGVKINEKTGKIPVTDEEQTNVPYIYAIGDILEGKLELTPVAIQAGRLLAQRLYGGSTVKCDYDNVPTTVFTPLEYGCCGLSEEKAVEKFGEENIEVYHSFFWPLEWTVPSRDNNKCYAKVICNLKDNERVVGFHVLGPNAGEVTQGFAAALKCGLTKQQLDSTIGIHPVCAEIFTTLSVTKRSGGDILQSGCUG
Structure (SMILES),"activity change, negative = inhibition",Potency
CCc1ccc(S(=O)(=O)c2nnn3c2nc(N2CCN(CC)CC2)c2sccc23)cc1,27.1%,
CN1CCN(C2(CNC(=O)COc3ccc(C(C)(C)C)cc3)CCCCC2)CC1,18.5%,
O=C(O)c1ccccc1NC(=S)NC(NC(=O)c1ccccc1[N+](=O)[O-])C(Cl)(Cl)Cl (centres undefined),-0.421%,
Cc1ccc(Cn2cnc3c(cnn3C(C)(C)C)c2=O)c(F)c1,17.2%,
CCOC(=O)c1nnn(CC(=O)NC(=O)Nc2ccccc2F)c1C(=O)OCC,-3.22%,
O=C(O)C1CC=CC2CCN(C3CCCCC3)C(=O)C21 (centres undefined),4.14%,
CCn1c(SC)nc(O)c(C(c2ccc(OC)c(O)c2)c2c(O)nc(SC)n(CC)c2=O)c1=O,,50.1 µM (active)
Cc1cccc(-c2nnc(SCC(=O)N3CCCc4ccccc43)o2)c1,-0.491%,
C[C@@H]1NC(=O)c2cc([N+](=O)[O-])cc(F)c2NCCC[C@@H](C(N)=O)NC(=O)[C@H](CC(N)=O)NC1=O,-7.55%,
O=C(CC(n1cncn1)C(Cl)(Cl)Cl)c1ccc([N+](=O)[O-])cc1 (centres undefined),,3.55 µM (active)
Cc1nnc(SCCCCSc2nnc(C)c(=O)[nH]2)[nH]c1=O,12.5% [at 11.4 µM],
CCn1cc(C(=O)NCc2ccccc2)c(=O)c2cc(S(=O)(=O)N3CCCCC3)ccc21,24.3%,
O=C(NCC(c1cccnc1)N1CCc2ccccc21)c1cccc(C(F)(F)F)c1 (centres undefined),-5.37%,
Cc1ccc(S(=O)(=O)N(Cc2nc(-c3ccc(Cl)cc3)no2)C2CCCCC2)cc1,32.3%,
CCOC(=O)c1ccc(N2C(=O)CC(N3CCC(C(=O)OCC)CC3)C2=O)cc1 (centres undefined),-18.9%,
O=C1CCC[C@@H]2C[C@@]3(C[C@@H]4CCN1[C@H]24)Nc1ccccc1NC3=NCc1ccccc1,11.3%,
COc1cc(Cl)c(C)cc1NC(=O)CSc1nnc(CN2CCCC2)o1,33.7%,
O=C(COC(=O)c1ccccc1OCCOc1ccccc1)Nc1cccc(Br)c1,9.98%,
O=S(=O)(NCCCN1CCOCC1)c1ccc(F)c(Cl)c1,12%,
CCOc1ccc(NC(=O)CCc2c(C)nn(-c3ccc(N4CCCC4)nn3)c2C)cc1,17.2% [at 57.1 µM],
Cc1ccc(-n2c(=O)cc(N3CCN(Cc4ccccc4)CC3)[nH]c2=O)cc1,-31.5%,
Cc1csc(NC(=O)C2CCN(S(=O)(=O)c3ccccc3)CC2)n1,0.443%,
C=C1C=C(C)n2ncc(C(=O)Nc3ccccc3O)c2N1,8.78%,
Cc1ccc(-c2nn(-c3cccc(F)c3)cc2CNCCc2ccncc2)o1,-6.48%,
O=C(CCN1CCc2ccccc2C(O)(c2ccccc2)C1)c1ccc2c(c1)OCCO2 (centres undefined),,0.708 µM (active)

Structure (SMILES),"activity change, negative = inhibition",Potency
CC1(C)Cc2ccccc2-c2c[nH]c(=O)n21,3.99%,
COc1ccc(-c2nc(CS(=O)CC(=O)NCc3cccnc3)c(C)o2)cc1OC (centres undefined),-62%,
CCc1ccc2oc(-c3ccc(C)c(NC(=O)/C=C/c4ccco4)c3)nc2c1,-24.3%,
Cc1cccc([C@H]2[C@@H]3C=CC[C@@H](C)[C@@H]3C(=O)N2Cc2ccccc2)c1,1.61%,
COC(=O)c1cc(NC(=O)CCc2c(C)nc3c4c(C)cc(C)nc4nn3c2C)cc(C(=O)OC)c1,11.9%,
Cc1ccc(-c2cc(C(=O)NN)n[nH]2)o1,5.28% [at 57.1 µM],
CCn1c(CNc2ccc(OC)cc2)nnc1SCC(=O)c1ccc(OC)cc1,-11.4%,
CC1(C)CC(=O)c2cc(C(=O)NCc3ccccc3)c(=O)[nH]c2C1,8.76%,
COc1cccc(NC(=O)COC(=O)/C=C/c2ccco2)c1,,39.8 µM (active)
O=C(O)/C(=C/c1cccnc1)NC(=O)c1ccccc1,-10.9%,
O=[N+]([O-])c1ccc(/C=C/c2ccc3cccnc3c2)cc1,5.43%,
CC(C)CNC(=S)NC(=O)c1ccc(Cl)cc1,,14.1 µM (active)
Cn1c(=O)c2cn(-c3cccc4ccccc34)cc2n(C)c1=O,-9.19%,
CCOC(=O)c1c(NC(=O)CSc2cn(CCNC(=O)c3cccc(C(F)(F)F)c3)c3ccccc23)sc2c1CCC2,16.1% [at 11.4 µM],
OC(CBr)CN1CCCCC1 (centres undefined),-14.4%,
COc1cc(Cl)c(C)cc1NC(=O)CCc1nc2cccnc2n1Cc1cccs1,10.8%,
COc1ccc(C(=O)COC(=O)CCCC(=O)Nc2cc(C(F)(F)F)ccc2Cl)cc1,-7.49%,
CCCOc1ccc(C(=O)Nc2ccc3oc(-c4cccc(Cl)c4Cl)nc3c2)cc1,37.6%,
NS(=O)(=O)c1cccc(NC(=O)COC(=O)/C=C/c2ccco2)c1,-45.1%,
Cc1cc(C)cc(C(=O)NC2C(=O)N3C(C(=O)O)=C(CSc4nnc(C)s4)CSC23)c1 (centres undefined),,8.91 µM (active)
Cc1ccc2c(c1)N(C(=O)CCC(=O)NCc1ccccc1F)CC(C)O2 (centres undefined),9.14%,
COc1ccc(-c2nc(CS(=O)CC(=O)NCc3ccccn3)c(C)o2)cc1 (centres undefined),,7.08 µM (active)
CN(C)Cc1cn(-c2ccccc2)nc1-c1ccccc1,13.8%,
Cn1c(=O)c([N+](=O)[O-])c(Oc2ccccc2)c2ccccc21,,2.24 µM (active)
